HSF1 inh: HSF1 inhibitors in luciferase reporter cells, primary screen, cell-based, NIH3T3, luminescence; activity change, negative = inhibition, % at 7.5 µM (by protocol); 300,000 tested, 0.77% active; NIH3T3-HGL HSE-luciferase, MG132-induced, luminescence 8 h; stronger effect = lower value;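 active = more than half of replicate wells show activity change below -50%, luminescence cut by over half; inconclusive = some wells, but at most half, below -50%; inactive = no replicate well below -50%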;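 also: luciferase reports HSF-1 transcriptional activity via heat shock element; 0% = median of DMSO wells and -100% = zero luminescence signal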
Wnt act: Wnt/beta-catenin pathway activators, primary screen, cell-based, plate reader, single point; AID 743398, 2014; activation, % at 9.35 µM; Wnt/beta-catenin reporter cell assay, activator; 300,000 tested, 1.2% active; in the data active = activation above about 30%, passing the limit was not always enough; inconclusive = no clear call, values can overlap the other calls;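 also: 0% = neutral control wells and 100% = positive control wells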
HSF1 activator: HSF-1 activators, primary screen, NIH3T3-HGL cells, MG132 stress, luminescence, single point; 300,000 tested, 1.7% active; NIH3T3-HGL HSF-1 luciferase reporter, 8 h; 100% = twice DMSO control signal; activation, % at 9 µM;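 active = mean replicate activation of at least 50% with a set share of replicates each reaching 50%; inconclusive = only one of those two conditions met; inactive = mean below 50% and too few replicates reaching it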;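 also: 0% = median of the neutral control wells and 100% = twice that signal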
esBAF inh: Bmi1 luciferase reporter increase in mESCs, primary screen, esBAF inhibitor project, mouse ES cells, Bmi1 luciferase knock-in, single point | reporter increase, % at 12.5 µM | 24 h; 100% = twice the neutral-well signal | 350,000 tested, 2% active; in the data active = activation above about 40%; inconclusive = no clear call, values can overlap the other calls;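 also: 0% = median of the plate's neutral control wells and 100% = double that signal; a rise in the Bmi1 reporter signal indicates esBAF inhibition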
MITF TRPM1 HTS: activators of MITF-driven TRPM1 promoter reporter, primary screen, cell-based, SK-MEL-5, luciferase, single point; SK-MEL-5 TRPM1-promoter luciferase, 24 h; % of positive control, neutral wells = 0; 300,000 tested, 0.75% active; activation, % at 12.5 µM; AID 588334, 2011;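 active = mean activation of at least 80% with every replicate also reaching 80%; inconclusive = mean reaches 80% but some replicate falls short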;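 also: 0% = neutral control wells and 100% = parthenolide positive control wells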
Numbers without * were called inactive; u = inconclusive; x = not tested or not shown. This is a sample that favours compounds with a hit; in the whole collection about 3.9% have one here.

SMILES	HSF1 inh	Wnt act	HSF1 activator	esBAF inh	MITF TRPM1 HTS
C[C@@H]1CN([C@@H](C)CO)C(=O)c2c(c3ccccc3n2C)-c2ccccc2CO[C@H]1CN(C)C(=O)c1ccc(F)cc1	x	x	x	-1	x
COc1cccc(NC(=O)Nc2ccccc2Br)c1	31	23	21	59*	72
CC(C)(C)n1ncc2c(=O)n(CC(=O)NC3CCCCC3)cnc21	7	x	23	44*	53
O=C(NC1CCCN(Cc2ccccc2F)C1)c1cccs1 (stereo unspecified)	32	-1	62*	-1	15
Cc1ccc(C(=O)O/N=C(\N)c2ccccn2)cc1C	-74*	-8	-78	-71	-55
COc1ccc2nc(NC(=O)Cc3cccs3)sc2c1	37	x	65*	34	53
CCC(C)NC(=O)Cc1c(OC)ccc2cc(Br)ccc12 (stereo unspecified)	26	1	62*	-9	-5
CCCn1c(SCc2nc3sc(C)c(C)c3c(=O)[nH]2)nc2ccccc2c1=O	61	x	114*	-2	-12
CC(C)(C)c1nc(N2CCN(C(=O)c3ccco3)CC2)c2nnn(Cc3ccccc3)c2n1	-70*	-3	-77	3	x
CC(=O)Nc1ccc(C(=O)OCC(=O)c2ccc(C)c([N+](=O)[O-])c2)cc1	20	x	58*	1	7
N#Cc1cc2cc3c(cc2nc1SCC(=O)N1CCOCC1)OCO3	-4	u	-18	52*	x
O=C(N[C@H]1CC[C@H](CC(=O)N2CCOCC2)O[C@@H]1CO)c1cccc(F)c1	x	x	x	-2	x
CCc1cc(CNC(=O)CCc2nnc(CCCc3ccccc3)o2)on1	18	43*	42	57*	89*
CCC(C)(C)n1nnnc1C(c1cc2cc(C)cc(C)c2[nH]c1=O)N1CCN(Cc2ccc3c(c2)OCO3)CC1 (stereo unspecified)	21	-2	54*	-1	x
c1ccc(Cn2ccnc2C2OCCO2)cc1	x	-7	x	x	x
C[C@@H]1CN([C@H](C)CO)C(=O)Cc2cc(N(C)C)ccc2O[C@@H]1CN(C)S(=O)(=O)c1ccc(Cl)cc1	x	x	x	-7	x
O=C(c1ccccc1)N1C[C@@H]2[C@H](c3ccccc31)[C@@H](CO)N2C(=O)Nc1ccccc1Cl	x	x	x	1	x
O=C(C[C@@H]1C=C[C@H](NS(=O)(=O)c2ccc(F)cc2)[C@@H](CO)O1)NC1CCCCC1	x	x	x	6	x
COc1ccc(S(=O)(=O)Nc2ccc3c(c2)C(=O)N([C@@H](C)CO)C[C@@H](C)[C@H](CN(C)C(=O)C2CCCCC2)OCCCC[C@@H](C)O3)cc1	x	x	x	13	x
O=C1c2cccnc2C(=O)N1CNc1ccc(Cl)cc1	27	2	29	x	-20
CCCCCSc1nc(C)c(CC(=O)O)c(=O)[nH]1	-92*	x	-94	x	16
COC(=O)c1ccc(CSc2n[nH]c(=S)s2)o1	7	-4	2	5	x
C[C@@H]1CN([C@@H](C)CO)C(=O)CCCn2nncc2CO[C@@H]1CN(C)Cc1ccc2c(c1)OCO2	x	x	x	-4	x
O=C(Nc1nc2c(Cl)cccc2s1)c1ccc(Br)o1	10	x	3	39	1
O=C1C(=O)N(CCN2CCOCC2)C(c2ccccn2)/C1=C(/O)c1ccc(F)cc1 (stereo unspecified)	0	1	20	x	-3
SMILES	HSF1 inh	Wnt act	HSF1 activator	esBAF inh	MITF TRPM1 HTS
O=C1CCCN1CCCN=c1c([N+](=O)[O-])nn(-c2ccc(Cl)cc2)n1O	33	1	62*	x	-14
S=C(Nc1nc2c(s1)CCCC2)NC1CC1	6	11	-9	51*	52
Cc1cc(C)c(C#N)c(Nc2ccc(F)cc2)n1	-6	-1	1	1	-14
CC1Cc2ccccc2N1C(=O)COC(=O)c1ccc(S(=O)(=O)N(C)C)cc1 (stereo unspecified)	-78*	x	-82	7	-1
O=C(CCl)c1ccc2c(c1)CCN2C(=O)C1CC1	1	x	5	x	x
C/C(CC(=O)Nc1ccc2c(c1)OCCO2)=N\NC(=O)c1ccccc1F	-3	0	30	-5	6
Cc1ccc(-c2cc(C(=O)N3CCCCCC3)no2)cc1	1	u	3	-5	73
CCOC(=O)N1CCN(C(=O)c2ccc3oc(CCCc4ccccc4)nc3c2)CC1	23	34*	61*	81*	38
COc1cccc(OC)c1C1=CC(=O)C[C@H](c2ccc3c(c2)OCO3)C1	x	-2	x	1	-5
CCCCOc1ccc(-c2nc(-c3cccnc3)no2)cc1	11	x	22	7	99*
O=C(COc1ccccc1C(=O)O)Nc1ccc(SC(F)F)cc1	-86*	6	-88	1	9
C[C@@H]1CN([C@H](C)CO)C(=O)c2cc(NC(=O)Cc3ccccc3)ccc2O[C@H]1CN(C)C(=O)Nc1cccc2ccccc12	x	x	x	0	x
O=C(COc1ccc(F)cc1Br)N1CCc2ccccc21	23	72*	80*	24	17
CC(=NNc1ccc([N+](=O)[O-])cn1)c1ccc(N)cc1	x	12	x	97*	71
COc1ccc2c(c1)CCc1c(C(=O)N(C)c3ccccc3)noc1-2	37	u	69*	56*	55
C[C@@H]1CN([C@H](C)CO)C(=O)c2cc(NS(=O)(=O)c3ccccc3)ccc2O[C@@H]1CN(C)Cc1ccccc1	x	x	x	-1	x
C[C@H]1CCCCO[C@@H](CN(C)C)[C@@H](C)CN([C@@H](C)CO)C(=O)c2cc(NS(C)(=O)=O)ccc2O1	x	x	x	1	x
CO[C@H]1CC[C@@H]2CCN(C)C(=O)[C@H](C)N(C)C(=O)c3cc(C#N)ccc3OC[C@H]1O2	x	x	x	3	x
CC(=O)c1cccc(NC(=S)NC(=O)C(C)C)c1	2	36*	0	3	2
CCCN1CCC(Oc2cccc(C(=O)NCCc3ccccc3)c2)CC1	6	14	43	51*	44
Cc1ccc(NC(=O)c2ccccc2)cc1	23	x	25	u	x
O=C(CSc1nnc(Cn2cnc3ccccc32)o1)Nc1cccc2ccccc12	12	-2	51*	-3	x
O=C(CNC(=O)C1CCCCC1)NC1=NCCS1	-88*	0	-90	7	4
c1ccc2c(c1)CC1(CCCCC1)n1nnnc1-2	-59*	-1	-66	-3	3
COc1ccc(/C(N)=N/OC(=O)C2CCCCC2)cc1	34	40*	49	61*	47
CC(=O)Nc1ccc2c(c1)-c1ccc(F)cc1C2	x	9	x	x	12
CCCNC(=O)Nc1ccc2c(c1)OC[C@@H](C)N(C(=O)C1CC1)C[C@H](C)[C@H](OC)CN(C)C2=O	x	x	x	-6	x

Screens: PubChem, Broad Institute
